Paper PMC10812921, “Transcriptional Coactivator BOB1 (OBF1, OCA-B) Modulates the Specificity of DNA Recognition by the POU-Domain Factors OCT1 and OCT2 in a Monomeric Configuration”

What was measured:
POU1 (OCT1 POU domain) = POU1 (OCT1 POU domain) (human, UniProt P14859 260-458); assay: EMSA-SELEX-seq; no BOB1; 20 mM Tris-HCl pH 7.6, 140 mM NaCl, 10% glycerol, 0.5 mM EDTA, 0.05% Triton X-100, 0.1 mg/mL BSA, 0.1 mg/mL poly(dI-dC), 5 mM DTT, room temperature, 20 min; high values mean tight binding; details: protein: recombinant; dsDNA, one strand shown
Method in brief: (§1)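 With or without 28 ng coactivator protein, 30 ng of tagged POU-domain protein was combined with 300 ng of a PCR-amplified double-stranded random 35-nt library in 20 μL Tris–HCl pH 7.6 binding buffer for 20 min at RT. The protein came from E. coli BL21 and had been purified under denaturing conditions and renatured. Four rounds of cutting complex bands from native 6% PAGE, elution and PCR amplification preceded Illumina sequencing. The binding preference figure is the percentage of sequenced 8-mers matching a motif pattern.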

POU2 (OCT2 POU domain) = molecular target: T1, POU2 (OCT2 POU domain) (human, UniProt P09086 175-386); assay: as above; details: protein: recombinant; dsDNA, one strand shown
T1 sequence: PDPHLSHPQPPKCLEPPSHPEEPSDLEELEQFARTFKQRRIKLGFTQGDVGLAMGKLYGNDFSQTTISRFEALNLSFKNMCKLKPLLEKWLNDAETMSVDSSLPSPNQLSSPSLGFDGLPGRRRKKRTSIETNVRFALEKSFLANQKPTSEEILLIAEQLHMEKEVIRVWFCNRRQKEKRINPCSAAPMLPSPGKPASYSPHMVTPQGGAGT
Method in brief: as §1

[1] = molecular target: POU1 (OCT1 POU domain);BOB1 (OBF1, OCA-B) (human;human, UniProt P14859;Q16633 260-458;1-256, |); assay: EMSA-SELEX-seq; with BOB1 (ternary complex band); 20 mM Tris-HCl pH 7.6, 140 mM NaCl, 10% glycerol, 0.5 mM EDTA, 0.05% Triton X-100, 0.1 mg/mL BSA, 0.1 mg/mL poly(dI-dC), 5 mM DTT, room temperature, 20 min; high values mean tight binding; details: protein: recombinant;recombinant; copies: 1;1; dsDNA, one strand shown
Method in brief: as §1

[2] = molecular target: T2, POU2 (OCT2 POU domain);BOB1 (OBF1, OCA-B) (human;human, UniProt P09086;Q16633 175-386;1-256, |); assay: as above; details: protein: recombinant;recombinant; copies: 1;1; dsDNA, one strand shown
T2 sequence 1: T1 sequence
T2 sequence 2: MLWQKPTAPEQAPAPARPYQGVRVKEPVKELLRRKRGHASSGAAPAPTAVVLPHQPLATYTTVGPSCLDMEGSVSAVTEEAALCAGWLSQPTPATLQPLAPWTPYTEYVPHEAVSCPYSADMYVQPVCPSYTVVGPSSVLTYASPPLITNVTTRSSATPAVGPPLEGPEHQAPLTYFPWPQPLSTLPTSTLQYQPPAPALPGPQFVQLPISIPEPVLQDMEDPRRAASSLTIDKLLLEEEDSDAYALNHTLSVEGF
Method in brief: as §1

Chain of POU1 (OCT1 POU domain) (P14859 260-458): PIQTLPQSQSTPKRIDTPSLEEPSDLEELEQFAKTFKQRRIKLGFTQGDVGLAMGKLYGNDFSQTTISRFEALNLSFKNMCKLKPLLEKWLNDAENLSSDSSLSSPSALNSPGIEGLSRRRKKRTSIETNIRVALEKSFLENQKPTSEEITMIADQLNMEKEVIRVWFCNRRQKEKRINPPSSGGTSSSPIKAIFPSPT

Sequence | binding signal (POU1 (OCT1 POU domain)) | binding signal (POU2 (OCT2 POU domain)) | binding signal [1] | binding signal [2]
ACTGTAAT | 0.0572 % of ANNNNAAN 8-mers | 0.0788 % of ANNNNAAN 8-mers | 0.0464 % of ANNNNAAN 8-mers | 0.0504 % of ANNNNAAN 8-mers
AAAAGAAT | 0.0858 % of ANNNNAAN 8-mers | 0.088 % of ANNNNAAN 8-mers | 0.0937 % of ANNNNAAN 8-mers | 0.0817 % of ANNNNAAN 8-mers
AGCCCAAA | 0.0164 % of ANNNNAAN 8-mers | 0.0207 % of ANNNNAAN 8-mers | 0.0156 % of ANNNNAAN 8-mers | 0.0157 % of ANNNNAAN 8-mers
ATACTAAG | 0.045 % of ANNNNAAN 8-mers | 0.0518 % of ANNNNAAN 8-mers | 0.0441 % of ANNNNAAN 8-mers | 0.0438 % of ANNNNAAN 8-mers
ATTTTAAG | 0.108 % of ANNNNAAN 8-mers | 0.131 % of ANNNNAAN 8-mers | 0.0964 % of ANNNNAAN 8-mers | 0.101 % of ANNNNAAN 8-mers
ACACTAAG | 0.0179 % of ANNNNAAN 8-mers | 0.0219 % of ANNNNAAN 8-mers | 0.0226 % of ANNNNAAN 8-mers | 0.0289 % of ANNNNAAN 8-mers
ACTCAAAA | 0.0427 % of ANNNNAAN 8-mers | 0.0339 % of ANNNNAAN 8-mers | 0.046 % of ANNNNAAN 8-mers | 0.0363 % of ANNNNAAN 8-mers
AATACAAT | 0.0797 % of ANNNNAAN 8-mers | 0.107 % of ANNNNAAN 8-mers | 0.0663 % of ANNNNAAN 8-mers | 0.0982 % of ANNNNAAN 8-mers
AGAGTAAA | 0.0564 % of ANNNNAAN 8-mers | 0.0386 % of ANNNNAAN 8-mers | 0.0605 % of ANNNNAAN 8-mers | 0.0512 % of ANNNNAAN 8-mers
AGTACAAC | 0.0164 % of ANNNNAAN 8-mers | 0.0173 % of ANNNNAAN 8-mers | 0.0152 % of ANNNNAAN 8-mers | 0.0413 % of ANNNNAAN 8-mers
AAACGAAG | 0.045 % of ANNNNAAN 8-mers | 0.0483 % of ANNNNAAN 8-mers | 0.0589 % of ANNNNAAN 8-mers | 0.0528 % of ANNNNAAN 8-mers
AGATAAAG | 0.0439 % of ANNNNAAN 8-mers | 0.0495 % of ANNNNAAN 8-mers | 0.0359 % of ANNNNAAN 8-mers | 0.0281 % of ANNNNAAN 8-mers
AAAATAAT | 0.178 % of ANNNNAAN 8-mers | 0.212 % of ANNNNAAN 8-mers | 0.153 % of ANNNNAAN 8-mers | 0.155 % of ANNNNAAN 8-mers
AAGACAAT | 0.0477 % of ANNNNAAN 8-mers | 0.0478 % of ANNNNAAN 8-mers | 0.0382 % of ANNNNAAN 8-mers | 0.0405 % of ANNNNAAN 8-mers
AAACTAAA | 0.0503 % of ANNNNAAN 8-mers | 0.0483 % of ANNNNAAN 8-mers | 0.0523 % of ANNNNAAN 8-mers | 0.0471 % of ANNNNAAN 8-mers
AGGGAAAG | 0.194 % of ANNNNAAN 8-mers | 0.136 % of ANNNNAAN 8-mers | 0.222 % of ANNNNAAN 8-mers | 0.142 % of ANNNNAAN 8-mers
AACGGAAA | 0.0561 % of ANNNNAAN 8-mers | 0.0552 % of ANNNNAAN 8-mers | 0.0741 % of ANNNNAAN 8-mers | 0.0561 % of ANNNNAAN 8-mers
AATATAAA | 0.156 % of ANNNNAAN 8-mers | 0.178 % of ANNNNAAN 8-mers | 0.107 % of ANNNNAAN 8-mers | 0.101 % of ANNNNAAN 8-mers
AACGAAAG | 0.0313 % of ANNNNAAN 8-mers | 0.0328 % of ANNNNAAN 8-mers | 0.0328 % of ANNNNAAN 8-mers | 0.0264 % of ANNNNAAN 8-mers
ATCTGAAA | 0.0374 % of ANNNNAAN 8-mers | 0.046 % of ANNNNAAN 8-mers | 0.0472 % of ANNNNAAN 8-mers | 0.0545 % of ANNNNAAN 8-mers
AACAAAAT | 0.119 % of ANNNNAAN 8-mers | 0.0926 % of ANNNNAAN 8-mers | 0.14 % of ANNNNAAN 8-mers | 0.0982 % of ANNNNAAN 8-mers
AGCATAAT | 0.269 % of ANNNNAAN 8-mers | 0.277 % of ANNNNAAN 8-mers | 0.0757 % of ANNNNAAN 8-mers | 0.106 % of ANNNNAAN 8-mers
ACCACAAA | 0.0141 % of ANNNNAAN 8-mers | 0.0196 % of ANNNNAAN 8-mers | 0.014 % of ANNNNAAN 8-mers | 0.0198 % of ANNNNAAN 8-mers
